Experimental data: PubChem BioAssay (Tox21)
Records with an inconclusive call do not appear. Active and inactive are the calls of the source. Unless noted, calls follow the shape of the full dose curve.

Experiments:
[1] = Nuclear factor erythroid 2-related factor 2/antioxidant responsive element (Nrf2/ARE) small molecule agonists: qHTS cell viability counter screen in human keratinocytes (AID 1919968; active = well fitted curve in the direction sought with a large enough effect in the repeat runs; an effect the other way counts as inactive or inconclusive; also: nearly all actives have a fitted effect of over 55% in size)
Outline: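 Cells of the KeratinoSens line were plated at 1,500 per well and left for 5 h before compound transfer from DMSO stocks. After a 23 h incubation (37 C, 5% CO2), CellTiter-Fluor was added. Signal was taken as fluorescence intensity 1 h later.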

[2] = Nuclear factor erythroid 2-related factor 2/antioxidant responsive element (Nrf2/ARE) small molecule agonists: luciferase reporter gene qHTS assay in human keratinocytes (AID 1919969); also: nearly all actives have a fitted effect of over 35% in size
[3] = target: Gonadotropin-releasing hormone receptor (Homo sapiens) (UniProt P30968); test: Human gonadotropin-releasing hormone receptor (GnRHR) small molecule agonists, calcium flux assay in GnRHR-HEK293 cells (AID 1920063); also: nearly all actives have a fitted effect of over 35% in size
Chain of Gonadotropin-releasing hormone receptor (Homo sapiens) (P30968 whole entry, looked up): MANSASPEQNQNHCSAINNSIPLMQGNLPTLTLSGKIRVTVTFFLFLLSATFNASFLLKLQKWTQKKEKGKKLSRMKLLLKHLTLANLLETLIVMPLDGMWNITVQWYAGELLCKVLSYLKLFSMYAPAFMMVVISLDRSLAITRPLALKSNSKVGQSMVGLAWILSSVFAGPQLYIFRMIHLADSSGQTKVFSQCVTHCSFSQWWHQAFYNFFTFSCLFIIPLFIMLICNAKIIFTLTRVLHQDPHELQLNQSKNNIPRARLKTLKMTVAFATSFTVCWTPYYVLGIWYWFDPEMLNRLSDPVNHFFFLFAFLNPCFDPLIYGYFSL
Outline: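 Compounds dissolved in DMSO are pin-transferred onto dye-loaded GnRHR-HEK293 cells, which were seeded 18 h before at 37 C/5% CO2. Calcium signal is read as fluorescence intensity at 1 s intervals for 3 min.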

[4] = target: KiSS-1 receptor (Homo sapiens) (UniProt Q969F8); test: Human kisspeptin (KISS1R) small molecule agonists, calcium flux assay in KISS1R-HEK293 cells (AID 1920064; active = well fitted curve in the direction sought with a large enough effect in the repeat runs; an effect the other way counts as inactive or inconclusive)
Chain of KiSS-1 receptor (Homo sapiens) (Q969F8 whole entry, looked up): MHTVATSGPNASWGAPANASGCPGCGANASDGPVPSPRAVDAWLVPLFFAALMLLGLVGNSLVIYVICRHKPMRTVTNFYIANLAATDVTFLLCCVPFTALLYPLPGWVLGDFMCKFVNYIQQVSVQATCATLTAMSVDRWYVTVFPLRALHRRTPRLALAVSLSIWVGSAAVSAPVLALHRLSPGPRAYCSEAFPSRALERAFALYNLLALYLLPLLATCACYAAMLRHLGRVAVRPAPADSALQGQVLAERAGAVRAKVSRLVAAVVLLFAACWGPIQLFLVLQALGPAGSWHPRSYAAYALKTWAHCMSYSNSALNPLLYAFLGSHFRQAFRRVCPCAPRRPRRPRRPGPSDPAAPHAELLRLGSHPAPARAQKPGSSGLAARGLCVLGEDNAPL
Outline: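 Cell line: HEK293, stable human KISS1R. Dye loading 1 h at 37 C after 18 h culture. Read: kinetic fluorescence, 480/540 nm, 3 min at 1 s intervals.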

[5] = G protein-coupled receptor (GPCR) small molecule agonists, calcium flux assay: HEK293 wild type cell line counter screen (AID 1920065)
Outline: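 Tox21 10K compounds, 15 concentrations each in triplicate, pin-transferred in DMSO onto dye-loaded cells; kinetic read at 480/540 nm for 3 min, 1 s intervals.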

[6] = p53 small molecule agonists, cell-based qHTS assay with human liver microsomes: qHTS cell viability counter screen (AID 1963579); also: nearly all actives have a fitted effect of over 45% in size
Outline: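 After the 460/530 nm beta-lactamase read, CellTiter-Glo was added to the same wells and luminescence measured after 30 min at room temperature, giving viability of p53RE-bla cells treated 16 h with compounds plus microsomes and NADPH.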

[7] = p53 small molecule agonists, cell-based qHTS assay with rat liver microsomes: qHTS cell viability counter screen (AID 1963580); also: nearly all actives have a fitted effect of over 45% in size
Outline: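 Luminescent ATP readout (CellTiter-Glo, 30 min at room temperature) reports viability of p53RE-bla HCT-116 cells after 16 h at 37 C with test compounds under metabolic activation by rat liver microsomes and NADPH at 0.5 mg/mL final each.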

[8] = p53 small molecule agonists, cell-based qHTS assay: qHTS cell viability counter screen (AID 1963581); also: nearly all actives have a fitted effect of over 45% in size
Outline: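 ATP content measured by luminescence in HCT-116 p53RE-bla cells treated 16 h at 37 C, same wells as the reporter screen.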

[9] = target: 5-hydroxytryptamine receptor 2A (Homo sapiens) (UniProt P28223); test: 5-hydroxytryptamine receptor 2A (HTR2A) small molecule antagonists, cell-based qHTS assay (AID 1963586); also: nearly all actives have a fitted effect of over 45% in size
Chain of 5-hydroxytryptamine receptor 2A (Homo sapiens) (P28223 whole entry, looked up): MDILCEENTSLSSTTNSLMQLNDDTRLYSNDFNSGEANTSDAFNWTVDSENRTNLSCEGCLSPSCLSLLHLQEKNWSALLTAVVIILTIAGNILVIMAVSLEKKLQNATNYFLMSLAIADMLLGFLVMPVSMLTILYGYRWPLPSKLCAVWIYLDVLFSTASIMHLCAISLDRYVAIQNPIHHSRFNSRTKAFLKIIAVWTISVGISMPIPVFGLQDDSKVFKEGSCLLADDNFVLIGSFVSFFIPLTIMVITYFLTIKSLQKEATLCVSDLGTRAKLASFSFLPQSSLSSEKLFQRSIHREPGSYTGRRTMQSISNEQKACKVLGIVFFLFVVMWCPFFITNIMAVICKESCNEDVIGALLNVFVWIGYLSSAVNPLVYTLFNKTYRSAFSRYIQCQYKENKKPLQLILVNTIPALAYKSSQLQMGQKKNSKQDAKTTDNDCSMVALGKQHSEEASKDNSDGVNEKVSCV
Outline: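 CHO cells stably expressing human HTR2A were plated for 18 h at 37 C, then loaded with calcium dye for 1 h. Compounds were preincubated 5 min at room temperature before DOI (4 nM solution) was added. Kinetic fluorescence was read for 3 min.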

[10] = target: 5-hydroxytryptamine receptor 2A (Homo sapiens) (UniProt P28223); test: 5-hydroxytryptamine receptor 2A (HTR2A) small molecule agonists, cell-based qHTS assay (AID 1963587); also: nearly all actives have a fitted effect of over 30% in size
Outline: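 HTR2A-CHO cells, plated 18 h at 37 C/5% CO2, dye-loaded 1 h at 37 C; compounds in DMSO added by pin tool (agonist mode). Intracellular calcium flux read as kinetic fluorescence on FDSS over 2 min at 1 s intervals.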

[11] = target: Muscarinic acetylcholine receptor M1 (Homo sapiens) (UniProt P11229); test: Cholinergic receptor muscarinic 1 (CHRM1) small molecule antagonists, cell-based qHTS assay (AID 1963588); also: nearly all actives have a fitted effect of over 40% in size
Chain of Muscarinic acetylcholine receptor M1 (Homo sapiens) (P11229 whole entry, looked up): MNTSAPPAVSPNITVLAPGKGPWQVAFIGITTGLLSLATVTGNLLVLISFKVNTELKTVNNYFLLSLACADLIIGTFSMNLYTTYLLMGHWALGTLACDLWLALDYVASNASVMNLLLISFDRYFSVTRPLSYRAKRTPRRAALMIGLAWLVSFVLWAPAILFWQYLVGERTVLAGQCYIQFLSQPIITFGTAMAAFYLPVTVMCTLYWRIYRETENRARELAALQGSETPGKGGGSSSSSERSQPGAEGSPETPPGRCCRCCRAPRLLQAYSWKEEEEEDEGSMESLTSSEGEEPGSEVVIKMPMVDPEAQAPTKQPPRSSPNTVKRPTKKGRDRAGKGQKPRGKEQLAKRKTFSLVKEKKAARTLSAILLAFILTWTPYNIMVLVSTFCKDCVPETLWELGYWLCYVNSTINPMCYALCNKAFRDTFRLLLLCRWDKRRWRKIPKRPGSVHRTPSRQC
Outline: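 Compounds were tested at 15 concentrations in three independent runs. Dye-loaded CHRM1-CHO cells were exposed 5 min at room temperature before stimulation by acetylcholine added at 50nM. Intracellular calcium was read kinetically on FDSS for 3 min.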

[12] = target: Muscarinic acetylcholine receptor M1 (Homo sapiens) (UniProt P11229); test: Cholinergic receptor muscarinic 1 (CHRM1) small molecule agonists, cell-based qHTS assay (AID 1963589); also: nearly all actives have a fitted effect of over 35% in size
Outline: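 Homogeneous fluorescence calcium flux, agonist mode. Human M1-expressing CHO cells; compound dosed at 15 concentrations, three independent runs; signal sampled every 1 sec.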

[13] = cAMP Responsive Elements (CRE) small molecule agonists, cell-based qHTS assay (AID 1963590)
Outline: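 HEK 293T cells stably bearing CRE-bla were plated at 2,000 cells per well and rested 18 h. Compounds, positive controls or DMSO were added for 3 h at 37 C. LiveBLAzer B/G substrate was then loaded for 2 h at room temperature.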

[14] = cAMP Responsive Elements (CRE) small molecule antagonists, cell-based qHTS assay (AID 1963591; active = well fitted inhibition curve with a large enough effect in the signal ratio in the repeat runs, not every such curve was filed as active; the % refers to the signal ratio)
Outline: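 First, CRE-bla HEK293T cells settled 18 h at 37 C. Next, compound and 0.25 uM final NKH477 were applied for 3 h. Last, LiveBLAzer B/G substrate was loaded for 2 h at room temperature.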

[15] = target: Beta-2 adrenergic receptor (Homo sapiens) (UniProt P07550); test: Adrenergic beta2 receptor (ADRB2) small molecule antagonists, cell-based qHTS assay (AID 1963592); also: series mostly up to about 92 µM; nearly all actives have a fitted effect of over 50% in size
Chain of Beta-2 adrenergic receptor (Homo sapiens) (P07550 whole entry, looked up): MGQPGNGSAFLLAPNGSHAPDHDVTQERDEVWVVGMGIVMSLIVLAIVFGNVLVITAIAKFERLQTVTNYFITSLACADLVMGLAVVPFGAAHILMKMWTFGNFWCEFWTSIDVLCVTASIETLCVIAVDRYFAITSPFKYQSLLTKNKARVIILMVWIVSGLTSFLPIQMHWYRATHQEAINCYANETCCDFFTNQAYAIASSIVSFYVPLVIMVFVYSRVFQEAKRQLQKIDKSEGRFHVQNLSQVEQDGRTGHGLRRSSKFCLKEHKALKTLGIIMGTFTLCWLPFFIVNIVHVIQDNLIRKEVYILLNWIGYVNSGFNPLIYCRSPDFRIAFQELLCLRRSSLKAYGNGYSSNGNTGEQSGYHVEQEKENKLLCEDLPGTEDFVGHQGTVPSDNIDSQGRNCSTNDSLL
Outline: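 Assay format: CHO-ADRB2 cells, 18-20hr seeding at 37C/5% CO2, then compound plus 1nM isoproterenol agonist mix for 0.5hr RT. Homogeneous time-resolved fluorescence cAMP detection after 1hr, expressed as 665/615 nm ratio.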

[16] = target: D(2) dopamine receptor (Homo sapiens) (UniProt P14416); test: Dopamine D2 receptor (DRD2) small molecule agonists, cell-based qHTS assay (AID 1963594); also: nearly all actives have a fitted effect of over 35% in size
Chain of D(2) dopamine receptor (Homo sapiens) (P14416 whole entry, looked up): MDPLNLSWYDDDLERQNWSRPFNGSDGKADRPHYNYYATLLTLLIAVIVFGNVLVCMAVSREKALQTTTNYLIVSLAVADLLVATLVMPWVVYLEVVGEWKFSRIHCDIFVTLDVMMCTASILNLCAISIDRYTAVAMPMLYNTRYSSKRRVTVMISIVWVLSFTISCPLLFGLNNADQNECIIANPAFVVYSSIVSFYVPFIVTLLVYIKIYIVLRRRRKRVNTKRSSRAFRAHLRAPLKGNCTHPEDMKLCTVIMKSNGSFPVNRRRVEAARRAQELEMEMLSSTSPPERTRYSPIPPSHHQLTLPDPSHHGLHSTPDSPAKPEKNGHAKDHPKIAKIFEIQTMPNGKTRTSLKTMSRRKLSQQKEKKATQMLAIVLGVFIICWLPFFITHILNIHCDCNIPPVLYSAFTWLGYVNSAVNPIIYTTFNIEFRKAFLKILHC
Outline: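 HEK293 cells stably expressing DRD2 were cultured 24 h at 37 C, then given Ro20-1724 (0.1 mM final) and compounds for 10 min at room temperature. NKH477 (200nM) was then added for 30 min. cAMP was read by HTRF.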

[17] = p53 small molecule agonists, cell-based qHTS assay with rat liver microsomes (AID 1963578)
Outline: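 Metabolic activation is supplied by rat liver microsomes with NADPH (each 0.5 mg/mL final). p53RE-bla cells incubate with compound 16 h at 37 C; reporter activity is measured by LiveBLAzer fluorescence.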

[18] = target: D(2) dopamine receptor (Homo sapiens) (UniProt P14416); test: Dopamine D2 receptor (DRD2) small molecule antagonists, cell-based qHTS assay (AID 1963595; active = well fitted inhibition curve with a large enough effect in the signal ratio in the repeat runs, with a control signal flat; the % refers to the signal ratio)
Outline: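 DRD2-HEK293; 0.1 mM Ro20-1724; cpd 10 min RT; NKH477 200 nM + quinpirole 12 nM, 30 min RT; HTRF cAMP (cAMP-d2/anti-cAMP cryptate), 665/620 nm ratio after 1 h.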

[19] = p53 small molecule agonists, cell-based qHTS assay with human liver microsomes (AID 1963577);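 also: p53 response element beta-lactamase reporter cells with liver microsomes plus NADPH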
Outline: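 Steps: plate p53RE-bla cells, incubate 5 h at 37 C; add compound in DMSO; add microsomes (0.5 mg/mL final) and NADPH (0.5 mg/mL final); incubate 16 h at 37 C; add LiveBLAzer, 2 h RT; read fluorescence.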

[20] = p53 small molecule agonists, cell-based qHTS assay (AID 1963582; active = well fitted activation curve with a large enough effect in the signal ratio in the repeat runs, not every such curve was filed as active; the % refers to the signal ratio)
Outline: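 16 h compound exposure (37 C) of p53 response element–bla cells, preceded by 5 h recovery at 37 C/5% CO2; read-out via LiveBLAzer B/G FRET substrate, 2 h RT, fluorescence intensity.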
% is scaled to controls: 0 for no effect and ±100 for the full control effect.

CC(=O)OC(C)(C)Cc1ccccc1
inactive: Potency [1] | Potency [2] | Potency [3] | outcome [4] | outcome [5] | Potency [6] | Potency [7] | Potency [8] | Potency [9] | Potency [10] | Potency [11] | Potency [12] | Potency [13] | Potency [14] | Potency [15] | Potency [16]

CCCCCCCCCCCCCOP(=O)(O)O
inactive: Potency [1] | Potency [2] | Potency [3] | outcome [4] | outcome [5] | Potency [17] | Potency [6] | Potency [9] | Potency [10] | Potency [11] | Potency [12] | Potency [13] | Potency [14] | Potency [15] | Potency [16] | Potency [18]

O=CCCc1ccccc1
inactive: Potency [1] | Potency [2] | Potency [3] | outcome [4] | outcome [5] | Potency [6] | Potency [7] | Potency [9] | Potency [10] | Potency [11] | Potency [12] | Potency [13] | Potency [14] | Potency [15] | Potency [16]

CC(C)CCCC(C)NCCC(C)C (stereo not given)
inactive: Potency [1] | Potency [2] | Potency [3] | outcome [4] | Potency [19] | Potency [17] | Potency [6] | Potency [7] | Potency [8] | Potency [20] | Potency [9] | Potency [10] | Potency [11] | Potency [12] | Potency [14] | Potency [15] | Potency [16]

N[C@@H](CSCCCO)C(=O)O
inactive: activity change, negative = cytotoxicity [1] 5.92% [at 19 µM] | activity, positive = activation [2] -5.15% [at 19 µM] | activity change [3] -0.573% [at 11.8 µM, hits give high values] | activation [4] 2.59% [at 15.8 µM] | activation [19] 1.76% [at 13.5 µM] | activation [17] 4.94% [at 13.6 µM] | activity change, negative = cytotoxicity [6] -3.2% [at 13.5 µM] | activity change, negative = cytotoxicity [7] -10.3% [at 13.5 µM] | activity change, negative = cytotoxicity [8] -10.7% [at 13.5 µM] | activation [20] 9.64% [at 13.5 µM] | activity, negative = inhibition [9] 4.22% [at 12.7 µM] | activation [10] 0.941% [at 15.9 µM] | activity, negative = inhibition [11] -6.77% [at 12.6 µM] | activation [12] -0.169% [at 15.8 µM] | activation [13] 0.961% [at 19 µM] | activity change, negative = inhibition [14] 4.42% [at 18.9 µM] | activity change, negative = inhibition [15] -0.974% [at 19 µM] | activation [16] 5.68% [at 19 µM] | activity change, negative = inhibition [18] 8.57% [at 18.9 µM]

C/C(=N/NC(=O)c1ccncc1)C(=O)O
inactive: Potency [1] | Potency [2] | Potency [3] | outcome [4] | Potency [19] | Potency [17] | Potency [6] | Potency [7] | Potency [8] | Potency [20] | Potency [9] | Potency [10] | Potency [11] | Potency [12] | Potency [13] | Potency [15] | Potency [16] | Potency [18]

CCCCCCOC(=O)CCC
inactive: Potency [1] | Potency [2] | Potency [3] | outcome [4] | Potency [19] | Potency [17] | Potency [6] | Potency [7] | Potency [8] | Potency [20] | Potency [9] | Potency [10] | Potency [11] | Potency [12] | Potency [13] | Potency [14] | Potency [15] | Potency [16] | Potency [18]
